{
  "source": "PubChem BioAssay AID1571",
  "about": "(National Center for Advancing Translational Sciences (NCATS), 2009)",
  "note": "Records with an inconclusive call do not appear. Entries that show only a call come without a potency. Unmarked numbers belong to inactive results. Calls of active or inactive are those of the source. Calls come from the whole dose curve; as a rule, active = well fitted curve in the direction sought with a large enough effect; inconclusive = small, poorly fitted or top-dose-only effect, or effect the other way; inactive = flat fitted curve, though single readings scatter.",
  "data": [
    {"assay": "Total Fluorescence Confirmation Counterscreen for Inhibitors of the Interaction of Thyroid Hormone Receptor and Steroid Receptor Coregulator 2, Fluorescein Fluoroprobe", "settings": "TRbeta/SRC2-fluorescein mix, total fluorescence interference; series mostly up to 92.2 µM", "source_text": "NIH Molecular Libraries Probe Production Network [MLPCN] NIH Chemical Genomics Center [NCGC] MLPCN Grant: DK058080 Assay Provider: R. Kip Guy, St. Jude Children's Research Hospital NCGC Assay Overview: Thyroid receptor (TR) regulates many homeostatic processes including basal metabolism, cardiovascular function, body weight, and lipid trafficking. TR modulators are potential therapeutics for obesity and hyperlipidemias but current thyroid analogs have undesirable side effects, particularly cardiac stimulation. To identify inhibitors that specifically prevent the interaction of TR with the steroid receptor coregulator 2 (SRC2), a fluorescence polarization assay was screened (Arnold et al., 2006). This assay detects interaction of the ligand-binding domain of human TRbeta with a fluorescein labeled SRC2 peptide, corresponding to a 20 amino acid region of the nuclear receptor interaction domain. Total fluorescence (555 nm excitation and 632 nm emission) was measured to identify potential fluorescent and light absorbing compounds. Such compounds may be artifacts that interfere with the fluorescence polarization assay. This assay is a confirmation assay for AID 1479. Arnold, L. A.; Estebanez-Perpina, E.; Togashi, M.; Shelat, A.; Ocasio, C. A.; McReynolds, A. C.; Nguyen, P.; Baxter, J. D.; Fletterick, R. J.; Webb, P.; Guy, R. K. A high-throughput screening method to identify small molecule inhibitors of thyroid hormone receptor coactivator binding. Sci STKE 2006, p 13.\nNCGC Assay Protocol Summary: For screening, 5 uL/well 0.6 uM TRbeta and 20 nM SRC2 Fluorescein in protein buffer (20mM Tris hydrochloride, 100mM NaCl, 10% glycerol, 1mM EDTA, 0.01% NP-40, 1mM DTT, 1uM T3 and 5% DMSO) was dispensed into black solid 1536-well plates (Grenier) using a solenoid-based dispenser. Following transfer of 23 nL compound or DMSO vehicle by a pin tool, the plates were centrifuged 15 s at 1000 RPM and incubated 5 hr at ambient temperature. The plates were read by an Envision (Perkin Elmer) to detect fluorescence polarization of SRC2 Fluorescein (480 nm excitation and 535 nm emission). Data were normalized to unbound (all components except TRbeta) and bound SRC2 Fluorescein controls. Total fluorescence (TF) was calculated as follows: TF = S + 2P where S and P are fluorescence readings in the parallel and perpendicular channels, respectively. In this assay, we provide % activity data for each concentration as well as potencies for the active compounds.", "values": [
      {"smiles": "CCOC(=O)c1cnc2nc(NCc3ccc(OC)c(OC)c3)[nH]n2c1=O", "Potency": "inactive"},
      {"smiles": "Cc1c(C#N)c(O)n(CCO)c(=O)c1N=Nc1ccc2c(c1)COC2=O", "Potency": "inactive"},
      {"smiles": "COc1ccc(CN2C(=O)Cc3c2nc(N)c2c(N)nc(N4CCCCC4)c(C#N)c32)cc1", "Potency": "inactive"},
      {"smiles": "CC(NC(=O)Nc1ccc(O)cc1)(C(F)(F)F)C(F)(F)F", "total fluorescence change, positive = fluorescent": "8.06% [at 11.6 µM]"},
      {"smiles": "CCCc1cc(=O)[nH]c(=S)[nH]1", "Potency": "inactive"},
      {"smiles": "CCC(NC(=O)Nc1ccc(O)cc1)(C(F)(F)F)C(F)(F)F", "Potency": "inactive"},
      {"smiles": "CCc1ccc2c(c1)c1nc(C)sc1n2CC", "Potency": "inactive"},
      {"smiles": "CN(C(=S)Nc1cccnc1)c1ccc(O)cc1", "Potency": "inactive"},
      {"smiles": "Cn1c(-c2ccc(=O)[nH]c2)nc2ccccc21", "Potency": "inactive"},
      {"smiles": "O=c1[nH]c(Nc2ccccc2)cc2ccccc12", "Potency": "35.5 µM [fluorescent] (active)"},
      {"smiles": "Cc1cc2c(NC(=O)Nc3ccccc3)cccc2nn1", "total fluorescence change, positive = fluorescent": "9.99% [at 0.0112 µM]"},
      {"smiles": "COc1ccc2ccc3c(c2c1)N=CC1(O3)N(C)c2ccccc2C1(C)C", "note": "(stereo not given)", "total fluorescence change, positive = fluorescent": "-5.71% [at 0.0112 µM]"},
      {"smiles": "CC(=O)c1cccc(NC(=O)COC(=O)c2ccc(S(C)(=O)=O)c([N+](=O)[O-])c2)c1", "total fluorescence change, positive = fluorescent": "9.6% [at 11.6 µM]"},
      {"smiles": "CCN(CC)S(=O)(=O)c1cccc(N=NC2=C(O)CCCC2=O)c1", "total fluorescence change, positive = fluorescent": "7.56% [at 0.0112 µM]"},
      {"smiles": "CN1c2ccccc2C(C)(C)C12C=Nc1c(ccc3ccccc13)O2", "note": "(stereo not given)", "Potency": "inactive"},
      {"smiles": "Nc1cc(-c2ccncc2)c[nH]c1=O", "Potency": "inactive"},
      {"smiles": "COc1cc(C(c2c(C)[nH][nH]c2=O)c2c(C)[nH][nH]c2=O)ccc1OC(=O)c1cccc(C)c1", "Potency": "inactive"},
      {"smiles": "O=C1CCCC(O)=C1N=Nc1cccc(S(=O)(=O)N2CCOCC2)c1", "Potency": "inactive"},
      {"smiles": "Cc1nc2c3cc(F)ccc3n(Cc3ccccc3F)c2s1", "Potency": "inactive"},
      {"smiles": "CC1(C)C(N(O)C(=O)Nc2ccc(Cl)cc2)N(c2ccc(Cl)cc2)C(=O)N1CC(=O)NN", "note": "(stereo not given)", "total fluorescence change, positive = fluorescent": "17.6% [at 11.6 µM]"},
      {"smiles": "Nc1c(C(=O)NCc2ccco2)c2nc3ccccc3nc2n1CCc1ccccc1", "Potency": "inactive"},
      {"smiles": "Nc1cccnc1Sc1cc(Cl)c(Cl)cc1Cl", "Potency": "inactive"},
      {"smiles": "Cn1c(NNC(=O)c2c(F)cccc2F)cc(=O)n(C)c1=O", "Potency": "inactive"},
      {"smiles": "Cc1cc(C)cc(OCC(=O)NCCc2nc3ccccc3[nH]2)c1", "Potency": "inactive"},
      {"smiles": "O=C(O)[C@H]1CN(CCCP(=O)(O)O)CCN1", "Potency": "inactive"},
      {"smiles": "CCN(C(=O)C1CCCN(c2ncnc3onc(-c4ccc(F)cc4)c23)C1)c1ccccc1", "note": "(stereo not given)", "Potency": "inactive"},
      {"smiles": "CN1N=C(C(C)(C)C)CC1=O", "Potency": "inactive"},
      {"smiles": "CC1(C)CC(=O)C(N=Nc2cccc(S(=O)(=O)N3CCOCC3)c2)=C(O)C1", "Potency": "inactive"},
      {"smiles": "Cc1cccc(S(=O)(=O)c2cn(Cc3ccccc3)c3cc(N4CCC(C)CC4)c(F)cc3c2=O)c1", "Potency": "inactive"},
      {"smiles": "O=C(NNc1cc(N2CCOCC2)nc(N2CCOCC2)n1)c1ccc(Cl)c(Cl)c1", "Potency": "inactive"},
      {"smiles": "CN(CCO)c1nc(N)c2c(N)nc3c(c2c1C#N)CC(=O)N3C1CCCC1", "total fluorescence change, positive = fluorescent": "13.6% [at 11.6 µM]"},
      {"smiles": "Cc1cccc(Cn2c(C(=O)OC(C)C)cc3c2ccn3C)c1", "total fluorescence change, positive = fluorescent": "8.18% [at 5.76 µM]"},
      {"smiles": "COc1cc(NCCCC(C)N)c2ncccc2c1", "note": "(stereo not given)", "total fluorescence change, positive = fluorescent": "-9.55% [at 11.6 µM]"},
      {"smiles": "Cc1ccc(OC(=S)Nc2ccc(O)cc2)cc1", "Potency": "inactive"},
      {"smiles": "COc1ccc(-c2nc(CS(=O)CC(=O)NCc3ccccn3)c(C)o2)cc1", "note": "(stereo not given)", "Potency": "39.8 µM [fluorescent] (active)"},
      {"smiles": "O=C(NNc1cc(N2CCOCC2)nc(N2CCOCC2)n1)c1ccc([N+](=O)[O-])cc1", "total fluorescence change, positive = fluorescent": "19.9% [at 11.6 µM]"},
      {"smiles": "COc1cc(/C=C(\\C#N)C(=O)NCC2CCCO2)ccc1OCCC(C)C", "note": "(stereo not given)", "Potency": "inactive"},
      {"smiles": "Cc1ccc(-c2nc(S(=O)(=O)c3ccc(F)cc3)c(SCC(=O)NCC3CCCO3)o2)cc1", "note": "(stereo not given)", "Potency": "inactive"},
      {"smiles": "O=C(O)/C=C/C(=O)Nc1ccc(OC(F)(F)F)cc1Br", "total fluorescence change, positive = fluorescent": "17.7% [at 0.0112 µM]"},
      {"smiles": "COc1ccc(C(=O)Oc2ccc(C(c3c(C)[nH][nH]c3=O)c3c(C)[nH][nH]c3=O)cc2OC)cc1", "Potency": "inactive"}
    ]}
  ]
}
